This is a sample that favours compounds with a hit; in the whole collection about 4.6% have one here.
tim23-1 inh: growth inhibitors of tim23-1 mutant yeast | AID 463212 | inhibition, % at 20 µM | S. cerevisiae tim23-1 growth, BacTiter-Glo luminescence, 24 h | 330,000 compounds, 1.3% hits;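 active = growth inhibition of the mutant yeast at or above 50%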;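 note: temperature-sensitive mutant grown at 25 °C; plate controls were DMSO-treated mutant yeast for no effect and medium wells lacking yeast for full effect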
tim10-1 inh: tim10-1 yeast growth inhibition. S. cerevisiae tim10-1 ts strain growth, BacTiter-Glo, 24 h. inhibition, % at 20 µM. 330,000 compounds, 2.2% hits. AID 463190;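 active = inhibition of at least 40%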;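 note: mutant grown at 25 °C; 0% = DMSO wells with yeast and 100% = wells holding no yeast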
TIM10 inh: growth inhibitors of TIM10 yeast strain; S. cerevisiae TIM10 strain growth, BacTiter-Glo luminescence, 24 h; inhibition, % at 10 µM; 330,000 compounds, 1.4% hits;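 active = inhibition of 40% or more at the single tested concentration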;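 note: wild-type TIM10 isogenic control strain grown at permissive 25 °C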
V-ATPase pHluor: alters yeast V-ATPase proton transport; 350,000 compounds, 0.37% hits; response, % at 10 µM; S. cerevisiae, pHLuorin cytosolic pH fluorescence; in the data active = response mostly above about 7.3%, no sharp cut-off; inactive = mostly below about 5.4%; note: actives read high
SKKanGAS inh: SKKanGAS growth inhibition. 300,000 compounds, 1.3% hits. S. pyogenes SKKanGAS, kanamycin growth, BacTiter-Glo, 6 h. AID 1662. inhibition, % at 7.5 µM;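 active = mean replicate score, as percent of positive control median, at least 50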;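 note: strain carries kanamycin resistance gene driven by streptokinase promoter and grows in 40 µg/ml kanamycin; loss of luminescence reflects streptokinase promoter inhibition or plain growth inhibition; 0% = median of DMSO wells and 100% = positive control at its reference dose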
PfHsp90 yeast 2: reduces growth (ATP signal) of yeast expressing P. falciparum Hsp90. S. cerevisiae expressing PfHsp90, BacTiter-Glo ATP, 48 h; yeast lacking PDR1 and PDR3 efflux regulators. inhibition, % at 9.4 µM. 310,000 compounds, 0.32% hits. AID 504621;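 active = every replicate shows inhibition above about 80%, whatever the replicate mean, limit read from the data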;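 note: 0% = DMSO neutral controls and 100% = 20 µM radicicol positive controls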
tim10-1 conf: confirmation of tim10-1 mutant yeast growth inhibitors | inhibition, % at 20 µM | shares compounds with tim10-1 inh | S. cerevisiae tim10-1 ts strain growth, BacTiter-Glo, 24 h | 7,400 compounds, 56% hits | AID 463213;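 active = inhibition of yeast growth at or above a set limit in either of two repeat tests at 20 µM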;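 note: tim10-1 mutant grown at permissive 25 °C to find synthetic lethal compounds; 0% = DMSO yeast wells and 100% = medium wells without yeast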
* marks the source's active call; other numbers are inactive results; i = inactive; / = no result given.

SMILES	tim23-1 inh	tim10-1 inh	TIM10 inh	V-ATPase pHluor	SKKanGAS inh	PfHsp90 yeast 2	tim10-1 conf
Cc1ccc(-c2nc3cnccn3c2Nc2c(C)cccc2C)o1	37	60*	28	-3	1	42	55*
O=C(NCCc1ccccc1F)C1CC(=O)N(c2ccc3c(c2)OCCO3)C1 (stereo not drawn)	/	/	/	4	/	/	/
Cc1ccc2c(C)c(C(=O)N3CCN(Cc4ccc5c(c4)OCO5)CC3)oc2c1C	43	47*	20	1	0	8	8
COc1ccc(CC2CC(=O)N(c3ccc(C)cc3)C2=O)cc1 (stereo not drawn)	13	18	-4	3	-1	12	/
Cc1ccc(N2C(=O)c3ccccc3C2=O)cc1	2	0	-7	-1	5	0	/
Nc1nc(=O)n(C2CC(O)C(CO)O2)cc1F (stereo not drawn)	/	/	/	4	/	-8	/
Cc1n[nH]c(C)c1CCc1nc2c3ccccc3nc(SCC(=O)Nc3ccccc3F)n2n1	9	18	10	1	5	-26	/
c1ccc(-c2nc(NCc3cccnc3)c3ccccc3n2)cc1	16	40	31	9	-16	4	/
N/C(=N\OC(=O)c1cccc2ccccc12)c1cccnc1	26	62*	34	-5	-6	5	65*
Cc1cc(NC(=O)c2cccs2)n(-c2nc3ccccc3[nH]2)n1	-26	24	21	-2	-12	15	/
CCOC(=O)c1sc(NC(=O)C(C)(C)C)cc1C	33	34	31	-5	4	27	/
O=C(NC(=S)N1CCOCC1)c1cc2ccccc2o1	-14	-10	-4	0	0	0	/
CN(C)C(=S)Oc1ccccc1C1(C)OCCO1	/	/	/	-3	/	/	/
O=C(CCSc1nnc(-c2ccncc2)o1)Nc1ccc(Cl)cc1	i	-23	-60	0	-2	96*	/
Cc1nc2ccccc2c(=O)n1/N=C/c1ccc(O)cc1O	17	14	-5	-1	3	26	/
O=C(COC(=O)C1CC2C=CC1C2)Nc1cccc(S(=O)(=O)N2CCCCCC2)c1 (stereo not drawn)	37	49*	38	11	-8	1	30
CCN(CC(=O)Nc1ccc2c(c1)OCCO2)C(=O)c1ccc(C)c(S(=O)(=O)N2CCOCC2)c1	13	0	12	0	0	-9	/
O=C(CN(C(=O)c1csnn1)c1cccc2ccccc12)NC1CCCC1	9	14	14	-1	-7	8	/
N/C(=N\OC(=O)c1ccc(F)cc1)c1ccc(Br)cc1	29	57*	34	5	1	/	46*
c1ccc(CSc2ncn(-c3ccccc3)n2)cc1	21	22	-4	-3	18	0	/
Cc1ccccc1C(=O)Nc1ccccc1C(=O)NCc1ccccc1	30	43*	25	4	5	-14	36*
Cc1c(C(=O)N2CCC(C)CC2)oc2ccc3c(c12)C(O)CC1(CCCCC1)O3 (stereo not drawn)	45	49*	15	-1	-11	-139	14
O=c1oc2c(CN3CCOCC3)c(O)c(Cl)cc2c2c1CCCC2	2	1	-4	-1	16	-5	/
CC(C)c1ccc(/C=C/C(=O)N2CCCCCC2)cc1	32	43*	16	1	-18	-22	14
COc1ccccc1C(=O)Oc1cc(N)n(S(=O)(=O)c2ccccc2)n1	26	40	29	0	6	-20	24
SMILES	tim23-1 inh	tim10-1 inh	TIM10 inh	V-ATPase pHluor	SKKanGAS inh	PfHsp90 yeast 2	tim10-1 conf
COc1cccc(CN2CC(C(=O)NCCc3ccc(C)o3)CCC2=O)c1 (stereo not drawn)	0	-3	8	-1	-1	-3	/
c1ccc(-c2cc3n(c2)CCc2ccccc2-3)cc1	27	42*	25	-4	-1	13	29
CCOC(=O)Cn1cc(/C=C/[N+](=O)[O-])c2ccccc21	10	21	26	1	-9	15	/
Cc1ccc(NC(=O)c2sc(N)nc2-c2ccccc2)cc1C	41	49*	15	0	-17	23	37*
Cc1ccc(C)c(C(=O)c2ccccc2NC(=O)c2ccccn2)c1	25	11	-14	-1	-6	-25	/
Cc1cccc(CNC(=O)c2ccc(NC(=O)C3=CSCCO3)cc2)c1	43	50*	16	-1	1	-10	21
S=c1[nH]c(-c2ccc(Cl)cc2)cs1	33	48*	12	2	2	-10	17
COc1cc(/C=C(\C#N)C(=O)NCc2cccs2)ccc1O	30	42*	28	2	3	-10	28
COc1cc(C#Cc2c(-c3cncn3C)n(C)c3ccc(-c4cc(OC)c(OC)c(OC)c4)cc23)cc(OC)c1	23	14	10	1	/	12	/
COc1ccc2c(c1)OC[C@H]1[C@H]2N2C(=O)c3ccccc3NC(=O)[C@@]2(C)[C@H]1c1ccccc1	34	16	22	7	/	-7	/
COc1ccc([N+](=O)[O-])cc1N/C(=N/S(=O)(=O)c1ccccc1)c1ccccc1	32	37	19	0	8	0	/
N#CCC(=O)c1ccccc1Oc1ccc(Cl)cc1	47	50*	22	1	16	-12	29*
CCc1ccc(OCC2NCCc3cc(OC)c(OC)cc32)cc1 (stereo not drawn)	30	33	25	1	-3	12	/
O=C(Nc1nnc(SCC(=O)N2CCCC2)s1)C1CC(=O)N(c2ccc(F)cc2)C1 (stereo not drawn)	-8	1	-4	-2	5	-16	/
Cc1c(Cl)cccc1NC(=S)N1CCCCCC1	29	44*	24	2	-3	-13	16
Nc1o[nH]c(=O)c1C1CCCCC1	/	/	/	-1	/	1	/
CCOC(=O)C1CCCN(C(=O)c2cccc(N3C(=O)c4ccccc4C3=O)c2)C1 (stereo not drawn)	10	-1	-2	1	/	/	/
COc1ccc(-c2nnc(SCc3cc(C)ccc3C)n2N)cc1	45	42*	39	-4	8	1	39*
Cc1cccc(NC(=O)c2ccc(S(=O)(=O)N3CCCCC3C)cc2)n1 (stereo not drawn)	36	41*	18	0	44	-7	15
O=C(c1ccc(OC2CCN(Cc3ccccn3)CC2)cc1)N1CCCCO1	-4	-9	-18	0	-1	-8	/
NNC(=O)c1cccc(COc2ccc3c(c2)CCC3)c1	48	47*	25	0	10	2	19
CCCCCCC(=O)N(O)C1CC(=O)N(c2ccc(C)cc2)C1=O (stereo not drawn)	29	71*	37	-4	3	106*	44*

Assay outcomes from PubChem.
